# Calls of active or inactive are those of the source.
# What was measured:
# [1] = small molecules captured by biotinylated probe aFSTL3 – biochemical, small-molecule microarray, fluorescence 635/667, stem cell growth factor project, primary screen (AID 1064); details: higher = more signal;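 further: measures binding of the biotinylated anti-FSTL3 antibody to printed compounds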
# [2] = binders from COS7 lysate, DM2A8 probe, primary screen, torsin A project, cell lysate, small-molecule microarray, fluorescence 635/667 (AID 1065); details: higher = more signal, COS7 lysate expressing mutant human TOR1A
# [3] = small molecules captured by biotinylated probe aFGF2 – biochemical, small-molecule microarray, fluorescence 635/667, stem cell growth factor project, primary screen (AID 1067); details: higher = more signal;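 further: measures binding of biotinylated aFGF2 protein to printed compounds on slides; z-score merges feature fluorescence and signal-to-noise across triplicate slides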
# [4] = small molecules captured by biotinylated probe aFGF10 – biochemical, small-molecule microarray, fluorescence 635/667, stem cell growth factor project, primary screen (AID 1071); details: higher = more signal;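 further: score merges 667 nm spot intensity and signal to noise from triplicate slides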
# [5] = molecular target: Neurogenic locus notch homolog protein 2 (Homo sapiens) (UniProt Q04721); test: small molecules binding Notch2 protein – biochemical, small-molecule microarray, 635 nm fluorescence, stem cell growth factors, primary screen (AID 1073); details: higher = more signal
# Neurogenic locus notch homolog protein 2 (Homo sapiens), sequence (Q04721 whole entry, looked up, canonical isoform): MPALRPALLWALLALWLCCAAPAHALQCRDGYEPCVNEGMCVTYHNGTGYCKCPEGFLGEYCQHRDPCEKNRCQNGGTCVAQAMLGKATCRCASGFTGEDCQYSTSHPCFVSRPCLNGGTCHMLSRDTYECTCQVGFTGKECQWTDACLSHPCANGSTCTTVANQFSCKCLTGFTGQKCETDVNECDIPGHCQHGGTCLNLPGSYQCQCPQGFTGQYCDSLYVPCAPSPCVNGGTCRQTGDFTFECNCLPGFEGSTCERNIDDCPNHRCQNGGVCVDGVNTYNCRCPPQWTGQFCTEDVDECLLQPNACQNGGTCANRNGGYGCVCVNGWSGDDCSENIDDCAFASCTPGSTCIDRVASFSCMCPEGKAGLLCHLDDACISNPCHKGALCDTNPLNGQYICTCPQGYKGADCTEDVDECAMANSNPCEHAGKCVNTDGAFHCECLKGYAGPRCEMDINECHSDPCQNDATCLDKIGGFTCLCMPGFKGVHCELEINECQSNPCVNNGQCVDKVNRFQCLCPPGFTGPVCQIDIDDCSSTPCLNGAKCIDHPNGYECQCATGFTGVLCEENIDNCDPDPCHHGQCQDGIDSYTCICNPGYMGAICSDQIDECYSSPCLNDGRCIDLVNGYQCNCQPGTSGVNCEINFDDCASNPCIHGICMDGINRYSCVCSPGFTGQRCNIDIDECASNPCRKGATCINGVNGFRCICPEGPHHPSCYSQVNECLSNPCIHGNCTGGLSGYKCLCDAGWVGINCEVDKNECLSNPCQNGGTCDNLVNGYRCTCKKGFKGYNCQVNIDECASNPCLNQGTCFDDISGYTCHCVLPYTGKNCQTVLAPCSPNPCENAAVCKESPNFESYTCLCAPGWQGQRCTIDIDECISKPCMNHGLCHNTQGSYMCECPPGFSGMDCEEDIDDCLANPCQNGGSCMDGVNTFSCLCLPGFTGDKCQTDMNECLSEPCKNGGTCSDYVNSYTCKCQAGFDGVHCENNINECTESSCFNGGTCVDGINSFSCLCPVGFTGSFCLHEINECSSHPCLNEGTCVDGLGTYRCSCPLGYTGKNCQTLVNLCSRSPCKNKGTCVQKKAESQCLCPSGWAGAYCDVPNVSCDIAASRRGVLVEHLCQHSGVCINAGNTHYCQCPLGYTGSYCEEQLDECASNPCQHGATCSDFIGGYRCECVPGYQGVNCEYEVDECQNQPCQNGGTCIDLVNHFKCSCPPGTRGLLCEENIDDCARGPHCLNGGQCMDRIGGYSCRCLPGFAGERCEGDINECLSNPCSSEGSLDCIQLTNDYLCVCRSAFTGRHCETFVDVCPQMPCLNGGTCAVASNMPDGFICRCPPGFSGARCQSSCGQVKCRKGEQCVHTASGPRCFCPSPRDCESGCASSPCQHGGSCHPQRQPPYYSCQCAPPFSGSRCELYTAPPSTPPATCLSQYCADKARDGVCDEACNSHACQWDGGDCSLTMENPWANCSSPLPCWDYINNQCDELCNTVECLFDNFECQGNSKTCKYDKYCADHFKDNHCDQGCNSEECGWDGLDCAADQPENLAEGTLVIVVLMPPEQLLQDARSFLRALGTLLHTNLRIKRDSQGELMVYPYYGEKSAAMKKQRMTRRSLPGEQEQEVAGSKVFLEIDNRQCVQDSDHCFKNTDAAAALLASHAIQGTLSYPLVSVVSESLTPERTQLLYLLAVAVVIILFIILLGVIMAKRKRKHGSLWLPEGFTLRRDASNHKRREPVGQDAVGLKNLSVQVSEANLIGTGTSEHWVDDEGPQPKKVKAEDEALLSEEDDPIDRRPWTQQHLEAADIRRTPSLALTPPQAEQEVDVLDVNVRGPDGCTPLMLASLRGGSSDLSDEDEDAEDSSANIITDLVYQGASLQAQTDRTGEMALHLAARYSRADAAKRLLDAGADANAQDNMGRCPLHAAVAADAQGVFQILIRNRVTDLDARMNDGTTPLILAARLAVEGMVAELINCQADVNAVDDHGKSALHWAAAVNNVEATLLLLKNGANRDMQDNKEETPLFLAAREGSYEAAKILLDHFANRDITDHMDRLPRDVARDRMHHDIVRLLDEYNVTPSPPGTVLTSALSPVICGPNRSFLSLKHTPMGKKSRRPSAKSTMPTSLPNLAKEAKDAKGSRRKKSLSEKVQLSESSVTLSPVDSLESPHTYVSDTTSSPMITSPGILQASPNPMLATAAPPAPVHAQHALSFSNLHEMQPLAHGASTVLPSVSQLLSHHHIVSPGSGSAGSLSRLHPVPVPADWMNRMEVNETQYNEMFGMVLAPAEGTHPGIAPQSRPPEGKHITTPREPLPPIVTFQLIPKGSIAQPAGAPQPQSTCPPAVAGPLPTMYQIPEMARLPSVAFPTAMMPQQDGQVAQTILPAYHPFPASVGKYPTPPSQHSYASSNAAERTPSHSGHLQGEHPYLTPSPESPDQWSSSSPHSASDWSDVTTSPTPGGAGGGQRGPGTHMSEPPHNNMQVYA
# [6] = molecular target: Pro-neuregulin-1, membrane-bound isoform (Homo sapiens) (UniProt Q02297); test: small molecules binding neuregulin-1 protein – biochemical, small-molecule microarray, fluorescence 635/667, psychiatric disease protein project, primary screen (AID 1075); details: NRG1 binding, 635 nm fluorescence, higher = more signal;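 further: score combines 667 nm spot fluorescence with signal to noise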
# Pro-neuregulin-1, membrane-bound isoform (Homo sapiens), sequence (Q02297 whole entry, looked up, the tested form may be a part, canonical isoform): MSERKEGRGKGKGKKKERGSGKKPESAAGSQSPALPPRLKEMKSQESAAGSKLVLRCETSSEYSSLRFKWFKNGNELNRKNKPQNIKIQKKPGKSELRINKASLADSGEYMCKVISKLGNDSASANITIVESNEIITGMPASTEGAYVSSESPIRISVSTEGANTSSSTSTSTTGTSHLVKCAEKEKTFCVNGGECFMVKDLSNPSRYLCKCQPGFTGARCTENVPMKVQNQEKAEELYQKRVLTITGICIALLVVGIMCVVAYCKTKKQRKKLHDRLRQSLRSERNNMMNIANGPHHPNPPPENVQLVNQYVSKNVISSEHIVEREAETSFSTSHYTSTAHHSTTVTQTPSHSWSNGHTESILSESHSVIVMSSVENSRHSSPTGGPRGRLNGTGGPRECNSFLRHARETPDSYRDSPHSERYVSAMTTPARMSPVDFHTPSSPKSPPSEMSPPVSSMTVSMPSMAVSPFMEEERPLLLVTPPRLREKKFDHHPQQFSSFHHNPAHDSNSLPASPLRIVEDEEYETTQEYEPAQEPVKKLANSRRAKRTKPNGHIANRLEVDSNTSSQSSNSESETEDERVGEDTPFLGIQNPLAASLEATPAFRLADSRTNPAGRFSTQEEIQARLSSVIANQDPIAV
# [7] = tested on: Neuregulin-1 EGF-like domain; test: small molecules binding NRG1 EGF domain – biochemical, small-molecule microarray, 635 nm fluorescence, primary screen (AID 1081); details: higher = more signal;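 further: binding of the protein to compounds printed on small-molecule microarray slides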
# [8] = FRG1 expression reporter modulators in myotubes – cell-based, C2C12 myotubes, firefly/Renilla luciferase, luminescence, FRG1 inhibition for FSHD, primary screen (AID 1084); details: FRG1 promoter luciferase, higher = more signal, called active from +8 up or from −8 down
# [9] = small molecules captured by biotinylated probe aFST – biochemical, small-molecule microarray, fluorescence 635/667, stem cell growth factor project, primary screen (AID 1086); details: higher = more signal;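 further: score merges 667 nm fluorescence with signal-to-noise of each printed compound spot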
# [10] = binders of probe aHhip on microarray, primary screen, stem cell growth factor project, biochemical, small-molecule microarray, fluorescence 635/667 (AID 1087); details: higher = more signal;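 further: score merges spot fluorescence at 667nm with spot signal to noise ratio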
Compound,composite z-score [1],composite z-score [2],composite z-score [3],composite z-score [4],composite z-score [5],composite z-score [6],composite z-score [7],z-score [8],composite z-score [9],composite z-score [10]
CCC(=O)[C@]12O[C@@]3([C@@H]4C(=O)OCC[C@@H]41)N(Cc1ccccc1)C(C)=C(C(=O)OC)[C@@H](c1ccccc1)N3C2=O,0.232,-0.289,-0.163,-0.133,-0.333,-0.0829,-0.814,-0.0144 (inactive),-0.348,-0.134
C=CCC(OC(C)=O)[C@@H]1[C@@H](N(Cc2cccc3ccccc23)C(=O)c2ccc(C)cc2)c2cc(OCCCO)ccc2N1C(=O)c1ccc(-c2ccccc2)cc1 (stereo not given in full),0.115,0.529,-0.0753,0.255,-0.169,0.0808,-0.173,-2.1 (inactive),0.159,-0.335
Cc1ccc(S[C@]2(C(=O)NCCCN(C)C)CC(=O)N(C3CCCCC3)[C@@H]2c2ccc(CO)cc2I)cc1,1.93,-0.697,-0.113,-0.546,-0.197,0.266,0.942,-1.31 (inactive),0.235,-0.0645
CO[C@H]1COC(=O)[C@@H](OCc2ccccc2)C=C[C@H](C)[C@@H](OC)COC(=O)[C@H](OCc2ccccc2)C=C[C@@H]1C,-0.617,-0.144,-0.136,-0.205,-0.893,-0.93,-0.669,-0.23 (inactive),-0.0171,-0.353
CC(C)N1CC=CC23O[C@@H]4/C=C\CCCOC(=O)C4[C@H]2C(=O)N(CCO)[C@@H]3C1=O (stereo not given in full),-0.0118,-0.158,-0.156,-0.958,-0.933,2.16,1.12,-0.469 (inactive),-0.219,-0.257
CCCC=C(CCC)[C@@H](NC(=O)c1ccc(C(F)(F)F)cc1)c1ccccc1,-0.0795,0.333,-0.0483,-0.195,0.237,-0.256,0.113,2.78 (inactive),0.587,-0.0296
CC(=O)NCCCC[C@@H]1NC(=O)[C@H]2C[C@@H](C(=O)NCCCCCCN(C)C)[C@@H](c3cccc(OCCO)c3)N2C1=O,0.0256,2.05,0.0996,1.24,1.54,0.681,1.35,2.92 (inactive),0.861,0.0053
CC(C)[Si](OCCCNS(=O)(=O)c1ccc(Br)cc1)(C(C)C)C(C)C,-0.491,0.231,-0.0529,0.962,1.43,0.344,0.468,-3.13 (inactive),0.623,-0.0645
C=CC[C@]1(C(=O)N2CCCCC2)N=C(c2ccc(OCCCO)cc2)O[C@H]1c1ccccc1N=[N+]=[N-],1.16,1.11,0.256,0.984,1.5,1.67,1.24,-2.1 (inactive),1.87,-0.0237
CCCN1C(=O)[C@@]2(CCS(=O)(=O)c3ccccc3)N=C(c3ccc(OCCCO)cc3)O[C@H]2c2ccccc21,0.309,0.437,0.0127,0.136,0.728,1.72,1.36,-3.15 (inactive),0.328,0.0722
C=C(COC)/C(=C/C[C@H](OC(C)=O)c1ccc(OCCO)cc1)c1cnc2ccccc2c1,0.0732,0.0548,0.0001,0.765,1.41,-0.0967,0.99,0.345 (inactive),0.372,0.176
CCN1C(C)=C(C(=O)OC)[C@@H](c2ccccc2)N2C(=O)[C@@]3(C(=O)OC)O[C@@]12[C@@H]1C(=O)N(c2ccccc2)C(=O)[C@@H]13,-0.418,0.833,-0.0924,0.877,1.14,0.75,0.892,-0.909 (inactive),0.585,0.122
CC(C)(C)OC(=O)CC[C@]1(C(=O)NCCN2CCOCC2)N=C(c2ccc(OCCCO)cc2)O[C@H]1c1ccccc1CN=[N+]=[N-],0.182,1.16,0.0402,0.07,1.24,1.73,1.42,2.72 (inactive),0.278,-0.0672
COc1ccc(CCNC(=O)[C@@]2(c3ccc([N+](=O)[O-])cc3)CC(=O)N(C(C)C)[C@@H]2c2ccc(CO)cc2)cc1,0.988,-0.716,-0.116,-0.94,-1.38,1.57,0.987,-1.39 (inactive),-0.529,-0.265
CCOC(=O)C[C@H]1[C@H](OC(=O)c2cc3ccccc3oc2=O)[C@@H](NC(=O)C2CCCCC2)c2cc(OCCCO)ccc2N1C(=O)c1ccc2ccccc2n1,-0.662,0.0931,-0.179,0.414,0.432,0.295,0.675,-0.541 (inactive),0.33,-0.0645
CO[C@H]1COC(=O)[C@H](C)COC(=O)[C@H](Cc2ccccc2)NC(=O)CC=C[C@H]1C,0.34,0.355,-0.167,-0.106,-0.889,-0.339,-0.942,-0.412 (inactive),0.0716,-0.455
O=C1O[C@@H](c2ccccc2)[C@@H](c2ccccc2)N2[C@@H](c3ccc(OCCO)cc3)[C@]3(C(=O)Nc4ccc(C#CCCO)cc43)[C@@H](C(=O)N3CCN(c4ncccn4)CC3)[C@H]12,-0.375,0.388,0.0364,0.617,0.731,1.2,1.2,0.126 (inactive),0.488,-0.171

Compound,composite z-score [1],composite z-score [2],composite z-score [3],composite z-score [4],composite z-score [5],composite z-score [6],composite z-score [7],z-score [8],composite z-score [9],composite z-score [10]
C=C(CCCC)C(=O)CC[C@@H](OC(=O)c1cccnc1)c1cccc(OCCO)c1,0.116,0.908,0.0766,1.07,-0.552,0.544,0.586,0.197 (inactive),0.344,-0.0645
COC(=O)[C@@]1(Cc2ccccc2)[C@H]2c3cc(C(=O)N4CCCC4)n(CCN4CNCC4=O)c3C[C@H]2CN1C(=O)c1ccccc1,0.243,1.35,0.106,0.598,1.4,1.71,1.37,1.41 (inactive),0.604,0.209
CSCC[C@@H]1NC(=O)CC=C[C@@H](C)COC(=O)[C@H](CCSC)NC(=O)CC=C[C@@H](C)COC1=O,-0.678,1.31,-0.127,0.0086,-0.121,-0.283,-0.26,-0.889 (inactive),-0.15,0.0578
CCOC(=O)[C@H]1C/C=C/C[C@H](C(=O)OCC)C(=O)O[C@H]2[C@@H](OC)O[C@H](CO)[C@@H](OC(=O)Nc3ccc(Br)cc3)[C@@H]2OC1=O,0.762,0.475,-0.108,0.28,0.798,0.991,1.29,0.892 (inactive),0.449,-0.0613
COC(=O)Cn1c(C(=O)N2CCCC2)cc2c1C[C@H]1CN(C(=O)c3ccccc3)[C@@](Cc3ccc(OC)cc3)(C(=O)OC)[C@@H]21,0.666,-0.157,0.236,0.495,1.68,1.8,1.27,0.0502 (inactive),1.7,0.151
CC(C)[Si]1(C(C)C)OCc2cc(C3CC3)nc(-c3ccccc3)c21,0.322,0.598,-0.119,-1.2,-1.27,-0.291,-0.531,-1.03 (inactive),-0.135,-0.261
COCCOC(=O)N1C(=O)[C@@]2(c3cc(C#CCNC(N)=O)ccc31)[C@H](c1ccc(OCCO)cc1)N1[C@H](c3ccccc3)[C@H](c3ccccc3)OC(=O)[C@H]1[C@@H]2C(=O)N1CCCCCCC1,2.75,0.0698,0.128,0.209,0.315,-0.0446,-0.116,-0.271 (inactive),1.46,0.167
CCCC=C(CCC)[C@@H](NC(=O)c1ccccc1)c1ccccc1,0.969,-0.239,-0.0392,-0.41,-0.028,-0.806,-0.943,-0.788 (inactive),0.636,0.304
COc1ccc([Si](C)(C)[C@H]2[C@H](CCO)O[C@@]3(C(=O)N(Cc4ccc(N5CCCCC5=O)cc4)c4ccccc43)[C@@H]2C)cc1,0.0352,0.959,-0.0747,-0.0971,0.308,1.46,1.05,-4.59 (inactive),0.172,-0.0994
CC(=O)NCCCC[C@@H]1NC(=O)[C@@H]2C[C@H](C(=O)NCCCCCCN(C)C)[C@H](c3ccc(O)cc3)N2C1=O,-0.438,1.71,0.0513,1.19,0.734,1.56,1.51,4.01 (inactive),0.541,0.797
O=C1c2ccccc2[C@](Cc2ccccc2I)(C(=O)NCC(F)(F)F)[C@H](c2ccc(CO)cc2)N1Cc1ccccc1C(F)(F)F,-0.379,0.57,-0.0856,0.22,0.902,1,1.2,-0.307 (inactive),1.16,-0.466
C[C@]1(C(=O)NCc2ccccc2)c2ccccc2C(=O)N(Cc2cc(C(F)(F)F)cc(C(F)(F)F)c2)[C@H]1c1ccc(CO)cc1,0.158,1.05,0.168,0.149,1.04,0.196,1.23,-1.65 (inactive),0.185,-0.359
COCCOC(=O)N1C(=O)[C@@]2(c3cc(C#CCCO)ccc31)[C@H](C(=O)N1CCCCCCC1)[C@H]1C(=O)O[C@H](c3ccccc3)[C@H](c3ccccc3)N1[C@@H]2c1ccc(O)cc1,2.61,1.22,0.188,0.514,1.15,1.17,1.13,-2.05 (inactive),2.25,0.497
C=CC[C@]1(C(=O)OC)N=C(c2ccc(OCCCO)cc2)O[C@H]1c1ccccc1CN=[N+]=[N-],2.1,0.164,-0.0004,-0.564,-0.543,0.391,0.863,-1.55 (inactive),0.629,-0.0994
C[N+](C)(C)CCCCNC(=O)[C@H]1C[C@H]2C(=O)NCC(=O)N2[C@H]1c1cccc(OCCO)c1,-0.514,2.35,-0.0375,1.15,0.0841,0.309,1.43,1.73 (inactive),0.533,0.245
Cc1ccc(S(=O)(=O)N2[C@@H](c3ccccc3)C(C(=O)O)=CC[C@H]2c2ccccc2)cc1,-0.0332,-0.0906,-0.0502,0.693,1.44,1.06,1.38,-2.89 (inactive),0.273,0.0854

# Source: PubChem BioAssay
